According to article PMC4336329 (PLoS ONE, 2015):
The whole screen tested about 310,000 compounds, of which about 14,000 (4.5%) showed an effect of 50% or more. Effects have a minus sign here. This is one part of a sample in which strong results are shown more often than they occur.

These compounds were tested against human ether-à-go-go-related gene (hERG) potassium channel (human, UniProt Q12809) (assay: primary screen, population patch clamp on CHO cells stably expressing hERG; higher = less effect of the substance).
Chain of human ether-à-go-go-related gene (hERG) potassium channel (Q12809 whole entry, looked up): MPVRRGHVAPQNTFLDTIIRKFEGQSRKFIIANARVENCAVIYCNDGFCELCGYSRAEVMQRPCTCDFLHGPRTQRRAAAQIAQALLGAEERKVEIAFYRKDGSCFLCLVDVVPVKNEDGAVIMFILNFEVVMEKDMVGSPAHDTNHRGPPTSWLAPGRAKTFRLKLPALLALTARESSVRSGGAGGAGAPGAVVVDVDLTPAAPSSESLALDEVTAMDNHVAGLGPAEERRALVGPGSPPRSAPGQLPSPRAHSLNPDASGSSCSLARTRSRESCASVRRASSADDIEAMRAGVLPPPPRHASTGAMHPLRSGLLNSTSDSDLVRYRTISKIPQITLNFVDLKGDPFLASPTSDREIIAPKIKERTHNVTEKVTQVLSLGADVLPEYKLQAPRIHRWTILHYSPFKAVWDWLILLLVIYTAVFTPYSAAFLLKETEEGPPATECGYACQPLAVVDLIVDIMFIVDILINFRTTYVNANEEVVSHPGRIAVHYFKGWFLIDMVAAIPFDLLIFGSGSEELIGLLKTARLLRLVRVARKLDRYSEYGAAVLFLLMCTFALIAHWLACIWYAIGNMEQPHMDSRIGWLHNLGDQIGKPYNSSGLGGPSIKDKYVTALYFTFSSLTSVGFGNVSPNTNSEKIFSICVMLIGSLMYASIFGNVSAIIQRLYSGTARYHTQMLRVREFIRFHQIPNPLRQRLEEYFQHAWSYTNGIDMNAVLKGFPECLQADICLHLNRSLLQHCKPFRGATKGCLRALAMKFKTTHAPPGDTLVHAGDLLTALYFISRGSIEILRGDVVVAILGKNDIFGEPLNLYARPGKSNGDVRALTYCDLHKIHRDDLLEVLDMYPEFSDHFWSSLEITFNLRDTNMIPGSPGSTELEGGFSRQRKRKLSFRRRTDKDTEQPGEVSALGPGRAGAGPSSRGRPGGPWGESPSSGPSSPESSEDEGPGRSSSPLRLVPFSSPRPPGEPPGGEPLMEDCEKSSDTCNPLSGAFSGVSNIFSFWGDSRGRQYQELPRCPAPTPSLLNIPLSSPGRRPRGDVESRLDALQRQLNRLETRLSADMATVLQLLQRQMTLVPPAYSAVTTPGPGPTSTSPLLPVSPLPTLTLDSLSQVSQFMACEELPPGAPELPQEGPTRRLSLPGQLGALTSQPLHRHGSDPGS
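Note: peak tail current of the secondary pulse compared with the same well before compound.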

Compound | hERG current change (%, negative = inhibition) at 10uM [%]
Cc1ccc(S(=O)(=O)NCc2ccccc2)cc1C(=O)N(C)Cc1ccc(F)cc1 | 5.11
CC(=O)c1ccc(NC(=O)CS(=O)(=O)c2cn(CC(=O)N3CCOCC3)c3ccccc23)cc1 | -58.6
O=C(CCC1=NS(=O)(=O)c2ccccc2N1)NC1CCCCCCC1 | 2.57
Cn1c(SCC(=O)Nc2ccc(Br)cc2F)nnc1-c1ccco1 | -26.7
CCOCCN1CCN(c2nnc3n2-c2ccc(Cl)cc2C(c2ccccc2Cl)=NC3)CC1.O=CO | -76.5
O=C(c1ccccc1)N1CCCCC(Sc2nnc3ccccn23)C1=O (stereo not shown) | 5.24
COC(=O)c1ccc(NC(=O)CS(=O)(=O)Cc2ccccc2)cc1 | 1.28
CCOC(=O)/C(=C/C=C1\Sc2ccccc2N1CC)C(C)=O | 4.94
Cc1ccc(C)c(C(=O)CSc2n[nH]c(-c3ccncc3)n2)c1 | -0.0279
O=C(NCCc1c[nH]c2ccccc12)c1ccccc1 | 4.79
O=[N+]([O-])CC(=Nc1ccc(F)cc1)N/N=C\c1oc(O)c2ccccc12 | -0.338
Cc1ccc(S(=O)(=O)Cn2nnnc2C(c2ccc(F)cc2)N2CCC(C(N)=O)CC2)cc1 (stereo not shown) | -44.1
COc1ccc(-c2sc(Nc3ccccc3)n[n+]2-c2ccc(F)cc2)c(OC)c1OC.[Cl-] | -72.2
CC(C)(OC(=O)NC(=O)C(F)(F)F)C(C)(C)OC(=O)NC(=O)C(F)(F)F | 31.4
CCCCn1c(N)c(Sc2ccc([N+](=O)[O-])cc2)c(=O)[nH]c1=O | -79.5
COc1ccc2cc3cc(C(=O)NCc4ccco4)oc3nc2c1 | -9.75
O=C(Nc1ccc2c(c1)OCO2)C(c1ccc(Cl)cc1)N1CCN(C(=O)c2ccco2)CC1 (stereo not shown) | -40
O=C(Nc1ccc(N2CCN(C(=O)c3ccco3)CC2)c(Cl)c1)c1cc2ccccc2o1 | -67.9
Cc1ccc2[nH]c(=O)c(CN(Cc3ccco3)C(=O)N3CCOCC3)cc2c1 | -0.449
CN1N=C(C(=O)N2CCCC(N3CCN(c4ccc(F)cc4)CC3)C2)CCC1=O (stereo not shown) | 2.78
O=C(COc1ccc(Cl)cc1Br)NC(=O)NCc1ccccc1 | 13.3
N#Cc1cccc(C(=O)N(CCc2ccccc2)Cc2cccs2)c1 | -53.3

Compound | hERG current change (%, negative = inhibition) at 10uM [%]
COc1ccccc1C(=O)NNC(=O)c1nn(Cc2ccccc2)c(=O)c2ccccc12 | -14
COc1ccccc1C(=O)Nc1ccccc1N1CCOCC1 | -6.98
Cc1cnc(CN2CCc3c([nH]c4ccccc34)C2C2CCCCC2)[nH]1 (stereo not shown) | -62.6
Cc1ccc2nc(N3CCN(c4ccccc4)CC3)c(C=O)c(=O)n2c1 | 11.5
O=C(c1cccs1)N1CCN(Cc2ccc3c(c2)OCO3)CC1 | -15.7
O=C(CC1OC(=O)c2ccccc21)Nc1cc(Cl)ccc1N1CCCC1 (stereo not shown) | -8.18
Cc1cnc(C(=O)OCC(=O)NC2CCCC(C)C2C)cn1 (stereo not shown) | 6.02
O=C(COC(=O)Cc1cccs1)Nc1cccc(S(=O)(=O)N2CCOCC2)c1 | 0.0981
CCOC(=O)N1CCN(C(=O)C2CCCN(S(=O)(=O)c3ccc(F)cc3)C2)CC1 (stereo not shown) | -10.1
N#Cc1c(N)nc2c(c1-c1ccncc1)CCCCC2 | -12.3
O=[N+]([O-])c1ccc(NC(=S)N2CCN(S(=O)(=O)c3ccccc3)CC2)cc1 | -24.6
COCCN1CN(S(=O)(=O)c2ccc(Cl)cc2)c2nc3ccccc3nc21 | -75.9
COc1ccc(OC)c(NC2=C(Cl)C(=O)N(Cc3ccccc3)C2=O)c1 | 5.06
CCCn1c(Cc2ccccc2)nnc1SCC(=O)N1CCOCC1 | 16.7
COc1ccc(NC(=S)N(CCO)Cc2ccccc2)cc1 | 2.34
COc1ccc(CCn2nnnc2C(c2ccccc2)N2CCN(C)CC2)cc1OC.Cl (stereo not shown) | 7.37
CCOc1ccc(OCC(=O)Nc2nccs2)cc1 | 19.8
O=C(N/N=C/c1ccncc1)c1cc(-c2ccc(Br)s2)[nH]n1 | -12.4
CN(CC(=O)Nc1cccc(F)c1)C(=O)Cc1n[nH]c(=O)c2ccccc12 | 5.31
CCCCON1C(=O)c2cccc3cccc(c23)C1=O | -4.38
CCOC(=O)c1c(NC(=O)Cn2cnc3scc(-c4ccc(C)cc4)c3c2=O)sc(C)c1C | -14.5
O=C(Nc1ccc(Cl)c(Cl)c1)N1CCCCCC1 | 2.82

Compound | hERG current change (%, negative = inhibition) at 10uM [%]
CCn1c(COc2ccc3c(c2)CCCC3)nnc1SCC(=O)Nc1ccc(C(=O)OC)cc1 | 5.43
Cl.OCCN(CCO)CC(O)CN(c1ccccc1)c1ccccc1 (stereo not shown) | -14.6
Cc1c(C(=O)OC(C)CCN(C)C)oc2ccccc12.Cl (stereo not shown) | -42.8
NC1=NC[C@H](Cc2ccccc2)N1CCCCC1CCCCC1 | -25.9
Nc1c([N+](=O)[O-])c(=O)oc2ccccc12 | 19.1
CCn1ncc(/C=N\NC(=O)c2cc(-c3ccc(C)cc3C)nc3ccccc23)c1C | -8.84
O=S(=O)(NC1=NCCCCCC1)c1cccs1 | 3.19
O=C(Nc1ccccc1N1CCN(C(=O)c2ccc(Cl)cc2)CC1)c1ccc(Br)cc1 | -41.5
NC(=O)c1cn(C2CCCCC2)c2ccccc2c1=O | -65.2
CN(Cc1ccccc1)C(=O)COC(=O)C1CCN(S(=O)(=O)c2cccs2)CC1 | -53.4
CCCCCCCn1c(=N)n(CC(O)c2ccco2)c2ccccc21.Cl (stereo not shown) | -86.9
CC(O)CNc1nc2c(c(=O)n(Cc3ccc(Br)cc3)c(=O)n2C)n1C (stereo not shown) | -12.6
CCOC(=O)C1=C(O)C(=O)N(c2ccccc2)C1c1cccc([N+](=O)[O-])c1 (stereo not shown) | -26.7
COC(=O)c1cn(C)c2ccc(S(=O)(=O)N3CC(C)CC(C)C3)cc2c1=O (stereo not shown) | -5.76
CC(=O)N1CCCC(C(=O)c2ccc(Oc3ccccc3)cc2)C1 (stereo not shown) | -5.43
COCCNC(=O)C1CCN(Cc2cccc(OCc3ccccc3)c2)CC1 | -12.2
O=C(COC(=O)c1ccc(S(=O)(=O)N2CCCC2)cc1)NCc1ccco1 | -10.1
Cc1cc(S(=O)(=O)NCC(C)C)ccc1OCC(=O)NCc1ccccn1 | -22.8
O=C(NCC1CCCO1)c1ccc2c(=O)n(Cc3ccc(Cl)cc3)c(=S)[nH]c2c1 (stereo not shown) | 6.02
O=C(NN1CCOCC1)c1cc(-c2ccc(Cl)c(Cl)c2)nc2ccccc12 | 10.8
COc1ccc(NC(=O)CN(C)C(=O)c2cc(S(=O)(=O)N3CCCCCC3)ccc2OC)cc1 | -24
O=C(Cc1ccc(-n2c(=O)c3ccccc3n(Cc3ccccc3Cl)c2=O)cc1)NCC1CCCO1 (stereo not shown) | -1.93

Compound | hERG current change (%, negative = inhibition) at 10uM [%]
COc1ccc(CN(C)CC(=O)Nc2cccc3ccccc23)cc1F | -13.4
Cc1ccc(CN2CC(C(=O)N3CCN(S(=O)(=O)c4c(F)cccc4F)CC3)CC2=O)cc1 (stereo not shown) | -2.83
COc1ccc(C(C)NC(=O)CCc2ccccc2)cc1 (stereo not shown) | 10
Cc1ccc(N2CC(C(=O)OCc3ccc([N+](=O)[O-])cc3)CC2=O)cc1 (stereo not shown) | -58.5
CCC(=O)Nc1ccc(OCC2CCCO2)cc1 (stereo not shown) | 7.08
COc1ccc(/C=C(\C#N)C(=O)OCC(=O)NCc2ccccc2Cl)cc1 | 6.86
CSCCCN1CCCC(CO)(Cc2ccc(F)cc2)C1 (stereo not shown) | -30.1
CC(=O)Nc1cccc2c1OCCO2 | 6.45
CC1CCCCN1CCCNC(=O)c1ccc2nc(N3CCCCC3)sc2c1 (stereo not shown) | -22.8
CC(C)(Oc1ccc(Cl)cc1)C(=O)NCCCn1ccnc1 | -21.2
CC(C)N(CCn1c(SCC(=O)Nc2cccnc2Cl)nc2ccccc2c1=O)C(C)C | -69.7
CCOc1ccc(CN2CCN(Cc3cnn(CC)c3C)CC2CCO)cc1 (stereo not shown) | -67.8
Cc1cccc(CN2CCC(CNC(=O)CSc3cc(=O)n(C)c4cc(Cl)ccc34)CC2)c1 | -69.7
COc1ccc(CCNC(=O)C2CCN(C(=O)c3ccc([N+](=O)[O-])cc3)CC2)cc1 | -65.6
CC(Cc1ccccc1Sc1ccc(O)cc1)N(C)C.CCO.Cl (stereo not shown) | -69.5
O=C(Cc1ccccc1)NN1C(=O)c2ccccc2C1=O | -9.37
Nc1nnc(SCC(=O)Nc2ccc(Cl)c(C(=O)O)c2)s1 | 19.8
Cc1cc(C(=O)COC(=O)c2ccc([N+](=O)[O-])o2)c(C)n1CC1CCCO1 (stereo not shown) | -42.5
O=C(COC(=O)c1ccc(O)cc1O)NNC(=O)c1cccs1 | 6.45
